Results from PubChem BioAssay AID1851 (National Center for Advancing Translational Sciences (NCATS), 2009).
The whole screen tested about 16,000 compounds, of which about 5,800 (36%) were called active. Another 23% or so got no clear call; they are omitted. Some of the results follow. Unmarked numbers belong to inactive results. Calls follow the shape of the dose curve; as a rule, active = well fitted curve in the direction sought with a large enough effect; inconclusive = small, poorly fitted or top-dose-only effect, or effect the other way; inactive = no such curve, though single readings can be large or run the other way.

Each compound was assayed against Cytochrome P450 2C19 (Homo sapiens) (UniProt P33261) (assay: Cytochrome panel assay with activity outcomes). Details: recombinant CYP, pro-luciferin dealkylation, luminescence, p450-cyp2c19; series mostly up to 57.1 µM.
% is scaled to controls: 0 for no effect and ±100 for the full control effect.

Cytochrome P450 2C19 (Homo sapiens), sequence (P33261 whole entry, looked up): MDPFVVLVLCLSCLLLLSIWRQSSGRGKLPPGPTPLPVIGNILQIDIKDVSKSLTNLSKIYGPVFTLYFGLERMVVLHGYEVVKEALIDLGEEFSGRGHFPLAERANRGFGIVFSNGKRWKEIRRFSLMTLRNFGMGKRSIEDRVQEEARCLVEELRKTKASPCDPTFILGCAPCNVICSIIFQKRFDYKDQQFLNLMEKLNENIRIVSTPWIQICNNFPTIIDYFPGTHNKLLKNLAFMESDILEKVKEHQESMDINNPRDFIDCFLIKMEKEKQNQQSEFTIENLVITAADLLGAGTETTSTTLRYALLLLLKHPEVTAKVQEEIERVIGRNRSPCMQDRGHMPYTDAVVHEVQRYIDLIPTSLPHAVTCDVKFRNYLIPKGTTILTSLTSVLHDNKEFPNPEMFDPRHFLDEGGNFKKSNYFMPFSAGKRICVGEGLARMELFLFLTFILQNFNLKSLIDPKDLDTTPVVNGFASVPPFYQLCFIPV

Compound | AC50 | activity, negative = inhibition
Cc1cccc(C(=O)Nc2nnc(-c3ccc(C(C)(C)C)cc3)s2)c1 | inactive | –
CC(C)=CCC/C(C)=C/CO/N=C1/C[C@@H](O)[C@@H](O)[C@@H]2[C@@H]3C(=O)N(C[C@@H]4CCCO4)C(=O)[C@H]3CC[C@@H]12 | – | 29.8% [at 11.4 µM]
CCCN1CCN(CCCNC(=O)Cn2nc(-c3ccc(C)cc3)ccc2=O)CC1 | inactive | –
O=C(O)c1ccc(OCc2ccccc2)c(Cl)c1 | – | 18.7% [at 11.4 µM]
COc1cccc(/C(O)=C2/C(=O)C(=O)N(c3ccccn3)C2c2ccc(OC)c(OC)c2)c1 (stereo not drawn) | inactive | –
COC(=O)C1CSC(C(=O)OC)N1C(=O)Nc1ccccc1 (stereo not drawn) | 10 µM (active) | –
CC(=O)NCCNc1cc(-c2ccccc2CN(C)C)ncn1 | inactive | –
COc1cccc(-n2ccnc2SCC(=O)Nc2nccs2)c1 | 8.91 µM (active) | –
COc1ccc(F)cc1S(=O)(=O)NC(Cc1ccccc1)C(N)=O (stereo not drawn) | 7.08 µM (active) | –
CNc1ncnc2c1ncn2[C@@H]1O[C@H](CO)[C@@H](O)[C@@H]1O | inactive | –
COC(=O)[C@@]1(Cc2ccc(F)cc2)[C@H]2c3cc(C(=O)N4CCCC4)n(Cc4ccc(OC(F)(F)F)cc4)c3C[C@H]2CN1C(=O)c1ccccc1 | inactive | –
CS(=O)(=O)N(Cc1cc2ccccc2[nH]c1=O)C1CCCCC1 | 15.8 µM (active) | –
CC1(C)CC(=O)c2cn3ncnc3nc2C1 | 15.8 µM (active) | –
COc1ccccc1-c1nc(NCCNC(C)=O)c2ccccc2n1 | inactive | –
COc1ccccc1CCn1c(=O)c(CCc2ccccc2)nc2cncnc21 | 3.16 µM (active) | –
Cc1ccc(NS(=O)(=O)c2cc(C(=O)N3CCc4ccccc4C3)ccc2Cl)cc1 | 1.58 µM (active) | –
CN(C)CCNc1oc(COc2ccc(Cl)cc2Cl)nc1C#N | inactive | –
Cc1ccccc1OC/C(O)=C(\C#N)c1nc2ccccc2[nH]1 | inactive | –
O=C(Oc1ccccc1)N1CCC2(CCCN(c3ccc(-c4ccccc4)cc3)C2)CC1 | inactive | –
COc1ccc(CNc2ncnc3ccc(-c4cccc(NS(C)(=O)=O)c4)cc23)c(OC)c1 | 2.51 µM (active) | –
Cc1ccc(CS(=O)(=O)CCC(=O)N2CCOCC2)cc1 | inactive | –
N#Cc1cccc(NC(=O)N2CCCC3(CCN(C(=O)c4cccc(F)c4)CC3)C2)c1 | inactive | –

Compound | AC50 | activity, negative = inhibition
O=C1/C(=C\c2ccccn2)SC(=S)N1Nc1ncc(C(F)(F)F)cc1Cl | 7.94 µM (active) | –
COc1ccc2[nH]cc(CCNc3ncncc3-c3ccccc3OC)c2c1 | 0.0794 µM (active) | –
COc1ccc(C)cc1NC(=O)c1cc2cc3ccc(C)cc3nc2o1 | inactive | –
S=C(S)NCCCn1ccnc1 | – | -30% [at 11.4 µM]
N[C@H](C(=O)O)c1ccc(C(=O)O)c(O)c1 | inactive | –
O=C(NC1CCCC1)C(c1ccc(F)cc1)N(Cc1ccc(F)cc1)C(=O)c1ccn[nH]1 (stereo not drawn) | 5.01 µM (active) | –
CCC/C=C(\CCC)C(NS(=O)(=O)c1ccc(-c2ccccc2)cc1)c1ccc(C(=O)OC)cc1 (stereo not drawn) | 1.26 µM (active) | –
CN1Cc2c(N)cccc2[C@H](c2ccccc2)C1 | inactive | –
COc1ccc(NC2=NC(=S)N(c3ccc(C)cc3)C23CCCCC3)cc1 | inactive | –
COC(=O)[C@@H]1CC[C@H](C)[C@@H](c2ccc(C)cc2)N1C(=O)c1ccc(/C=N\OCC[C@@H]2C=C[C@H](OC(C)=O)[C@H](COC(C)=O)O2)cc1 | – | -15.5% [at 11.4 µM]
O=C(O)CC/C=C\CC[C@H]1[C@@H](N2CCCCC2)[C@@H](O)C[C@@H]1OCc1ccc(-c2ccccc2)cc1 | inactive | –
COCCNc1nc(-c2c(C)noc2C)nc2ccccc12 | inactive | –
COC(=O)c1nn(-c2ccccc2)c(=O)cc1Oc1ccccc1 | 14.1 µM (active) | –
COC(=O)N1CCC2(CC1)CN(C(=O)Nc1ccccc1)C2 | inactive | –
C=CCOc1cccc(/C=N/NC(=O)C(=O)NCc2ccco2)c1 | inactive | –
Cn1cc(-c2nc3cnc(N4CCNCC4)nc3n(CCc3ccccc3)c2=O)c2ccccc21 | 2 µM (active) | –
CCc1ccc(OCC(=O)Nc2ccc(-c3nc4ccccc4o3)c(O)c2)cc1 | inactive | –
COc1cc(C)cc(OC)c1/C=C\C(=O)O | – | -0.542% [at 11.4 µM]
COc1ccc(Oc2ncc3nc(-c4cccs4)c(=O)n(-c4ccccc4)c3n2)cc1 | inactive | –
Cc1cc(C)n(CCCNCC(O)c2ccccc2)n1 (stereo not drawn) | inactive | –
CC(C)(CNC(=O)c1ccc([N+](=O)[O-])c(Cl)c1)CNC(=O)c1ccc([N+](=O)[O-])c(Cl)c1 | 2.24 µM (active) | –
CN(C)CC[C@H](c1ccc(Cl)cc1)c1ccccn1 | inactive | –

Compound | AC50 | activity, negative = inhibition
CCc1sc(N(C(=O)Cc2ccccc2)c2cccc(F)c2)nc1-c1ccc(C)cc1 | 2.82 µM (active) | –
O=C(N/N=C/C=C/c1ccccc1)c1cc2c(ccc3ccccc32)o1 | inactive | –
C[C@H]1[C@@H](O)[C@@H](C)\C=C/C=C\C=C/C=C\C=C/C=C\C=C/[C@@H](O[C@H]2O[C@@H](C)[C@@H](O)[C@@H](N)[C@@H]2O)C[C@@H]2O[C@](O)(C[C@@H](O)C[C@@H](O)[C@@H](O)CC[C@@H](O)C[C@@H](O)CC(=O)O[C@H]1C)C[C@@H](O)[C@H]2C(=O)O (stereo in doubt) | inactive | –
CCN(CC)CCOC(=O)C1(C2CCCCC2)CCCCC1 | inactive | –
CCOC(=O)C1(N(CC)CC)Sc2cc(C)ccc2NC1=O (stereo not drawn) | 0.0891 µM (active) | –
COC(=O)c1ccc(/C=N\NC(=O)c2ccc(C)cc2Cl)cc1 | 5.01 µM (active) | –
CNC(=O)C(=O)NCCc1ccc(Cl)cc1 | 1.12 µM (active) | –
CN(C)CN1CSC(=S)N(CN(C)C)C1 | 3.16 µM (active) | –
Cc1ccc(-c2c3c(nc4sc(C(N)=O)c(N)c24)CCC3)cc1 | 14.1 µM (active) | –
c1ccc(CSc2ncnc3c2sc2nc(N4CCOCC4)c4c(c23)CCCC4)cc1 | 7.08 µM (active) | –
Cc1ccc(SCCCn2cnc3ccccc3c2=O)cc1 | 2.24 µM (active) | –
CCc1ccc2c(c1)c(N=NC1=NC(=O)CS1)c(O)n2CC | inactive | –
CN(C)CCN(Cc1cccs1)c1ccccn1 | inactive | –
O=C(Nc1ccccc1)N1CCCC2(CCN(C(=O)c3cnccn3)CC2)C1 | inactive | –
CC1(C)CCCN(C(=O)N2c3ccccc3Sc3ccccc32)C1 | 0.562 µM (active) | –
N#C/C(=C\Nc1ccccn1)C(=O)c1ccco1 | – | -6.24% [at 11.4 µM]
CN1CCN(c2nc(-c3cccnc3)nc3ccccc23)CC1 | inactive | –
O=C(COc1ccc(Br)cc1)Nc1ccc([N+](=O)[O-])cn1 | 2.82 µM (active) | –
Cc1ccc(N(Cc2ccc([N+](=O)[O-])cc2)C(=O)c2ccco2)cc1 | 10 µM (active) | –
CC(NC(=O)OCc1ccccc1)C(=O)NCC1CCCO1 (stereo not drawn) | inactive | –
CCOC(=O)C1=C2SCC(=O)N2C(N)=C(C#N)C1 | 14.1 µM (active) | –
Cc1cc(N)c2cc(NC(=O)Nc3ccc4nc(C)cc(N)c4c3)ccc2n1 | – | -6.46% [at 11.4 µM]

Compound | AC50 | activity, negative = inhibition
C/C(=N\OC(=O)c1ccc(F)cc1)c1nccs1 | 17.8 µM (active) | –
O=C(N/N=C/c1cccc(OCc2ccccc2)c1)c1cccs1 | 5.01 µM (active) | –
CC(C)(C)CC(C)(C)c1ccc(O)c(C[N+](C)(C)[O-])c1 | – | -6.26% [at 11.4 µM]
COc1ccc(/C=C2\OC(=O)c3c(OC)cccc32)cc1OC | 8.91 µM (active) | –
OCCN1CCOCCOCCN(CCO)CCN(CCO)CC1 | inactive | –
CC1CCCN(C/C=C/c2ccccc2[N+](=O)[O-])C1 (stereo not drawn) | 8.91 µM (active) | –
CC1(C)Oc2ccc(C#N)cc2[C@H](N2CCCC2=O)[C@H]1O | inactive | –
CC(C)(C)NC[C@H](O)c1cc(O)cc(O)c1 | inactive | –
Cc1cc2c(ncn2Cc2ccccc2)c([N+](=O)[O-])c1C | 4.47 µM (active) | –
O=c1c(-c2ccccc2)nc2cnc(N3CCOCC3)nc2n1Cc1cccs1 | inactive | –
C[C@@]12CCC(=O)C=C1CC[C@H]1[C@H]3CC[C@](O)(C(=O)CO)[C@]3(C)CC(=O)[C@@H]12 | inactive | –
CC(C)c1ccc(N=c2c([N+](=O)[O-])nn(-c3ccc4c(c3)OCCO4)n2O)cc1 | 11.2 µM (active) | –
COc1cccc(-c2ccc3ncnc(Nc4ccccc4)c3c2)c1 | 0.501 µM (active) | –
COCCN(C(=O)Nc1ccc(OC)cc1OC)C1CCN(C(C)=O)CC1 | inactive | –
CCCCOC(=O)CCc1c(C)[nH]c(=O)c(C#N)c1C | 10 µM (active) | –
CC(=O)N1CCC2(CC1)CN(c1ccccn1)C2 | inactive | –
CN(C)c1nc(-c2ccccc2C(F)(F)F)nc2ccccc12 | inactive | –
COc1cc(/C=C2/C(=N)N3C=CSC3=NC2=O)ccc1OCCCOc1ccccc1C | 7.94 µM (active) | –
COc1cccc(-c2nc(N(C)C)c3ccccc3n2)c1 | 20 µM (active) | –
FC(F)(F)c1ccccc1-c1nc(NCCN2CCOCC2)c2ccccc2n1 | inactive | –
CCC(=O)NNC(=O)CCC(=O)Nc1ccccc1 | inactive | –
COc1ccc(OC)c(C(=O)CSc2nnc(Cc3cccs3)n2CCc2ccccc2)c1 | 1.78 µM (active) | –
